In PubChem BioAssay (NCI):
Values joined by “and” are separate entries in the source; they are usually repeats but may differ in a detail not shown here. Equal entries are not always repeated. Compounds without any hit were thinned out: in the full panel of roughly 83,000, 20% have a hit.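 Interpretation: 100, growth as untreated; towards 0, rising growth inhibition; 0, no net growth; 0 to -100, cell death. Compounds scoring below 10 were considered active.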 Active and inactive are the calls of the source.

Assays:
Test in all cases: NCI-60 one-dose screen, 48 h (100 = growth as untreated, 0 = no growth, -100 = all killed)
Settings in all cases: 10 µM unless noted
T-47D breast = system: T-47D breast
BT-549 breast = system: BT-549 breast
MDA-MB-435 melanoma = system: MDA-MB-435 melanoma
SW-620 colon = system: SW-620 colon
MCF7 breast = system: MCF7 breast
HCT-116 colon = system: HCT-116 colon
HCC-2998 colon = system: HCC-2998 colon
KM12 colon = system: KM12 colon

Measured: growth

CC1=CC=C(NC(=O)/C=C/c2ccccc2)CC1Nc1nccc(-c2cccnc2)n1 (configuration not stated)
active: MDA-MB-435 melanoma -48.5%
inactive: T-47D breast 48.1% | BT-549 breast 74.5% | SW-620 colon 27% | MCF7 breast 18% | HCT-116 colon 14.5% | HCC-2998 colon 70.5% | KM12 colon 26.4%

CC[C@H](C)[C@H](NC(=O)[C@H](CCCCN)NC(=O)[C@H](CCCCN)NC(=O)[C@@H](NC(=O)[C@@H](NC(=O)[C@@H](N)Cc1cnc[nH]1)[C@@H](C)CC)[C@@H](C)CC)C(=O)N[C@@H](CCCNC(=N)N)C(=O)N[C@H](C(=O)N[C@@H](Cc1c[nH]c2ccccc12)C(=O)N[C@@H](Cc1ccc(O)cc1)C(=O)N[C@@H](CCCNC(=N)N)C(=O)N[C@@H](CCCCN)C(=O)N[C@@H](C)C(=O)N[C@@H](Cc1c[nH]c2ccccc12)C(=O)N[C@@H](Cc1cnc[nH]1)C(=O)N[C@H](C(=O)N[C@@H](CC(C)C)C(=O)NCC(=O)N[C@@H](CCCCN)C(=O)N[C@H](C(N)=O)C(C)C)C(C)C)[C@@H](C)O
inactive: BT-549 breast 41.9% | MDA-MB-435 melanoma 23.6% | SW-620 colon 44.2% | HCT-116 colon 45.1% | HCC-2998 colon 25.7%
active: T-47D breast -56.4% | MCF7 breast -67.9% | KM12 colon -11.7%

O=C(N=Nc1c(O)[nH]c2ccccc12)Nc1ccc(Br)cc1
inactive: T-47D breast 91.6% | BT-549 breast 89% | MDA-MB-435 melanoma 90.4% | SW-620 colon 91.6% | MCF7 breast 79.1% | HCT-116 colon 88.6% | HCC-2998 colon 104% | KM12 colon 92.4%

Cc1cc(N2CCCCC2)nc(NCc2cc(Nc3ccnc4cc(Cl)ccc34)ccc2F)n1
active: T-47D breast -60.6% | MDA-MB-435 melanoma -86.7% | SW-620 colon -19.2% | MCF7 breast -37.5% | HCT-116 colon -62.8% | HCC-2998 colon -16% | KM12 colon 7.38%
inactive: BT-549 breast 15.5%

Cc1ccc(Cl)cc1N1CCN(C(=O)[C@@H]2C[C@@H]2c2ccc(F)cc2)CC1
inactive: T-47D breast 83.4% | BT-549 breast 97.6% | MDA-MB-435 melanoma 97.6% | SW-620 colon 101% | MCF7 breast 90.6% | HCT-116 colon 68.8% | HCC-2998 colon 98.8% | KM12 colon 85.1%

N#Cc1ccccc1OCC(=O)Nc1nc2c(s1)COc1ccccc1-2
inactive: T-47D breast 86.2% | BT-549 breast 122% | MDA-MB-435 melanoma 104% | SW-620 colon 103% | MCF7 breast 91.4% | HCT-116 colon 102% | HCC-2998 colon 103% | KM12 colon 105%

COC1=CC(c2ccc[nH]2)=N/C1=C\c1[nH]c(C)c(C(=O)Oc2ccccc2)c1C
active: T-47D breast -65.7% | BT-549 breast -15.4% | MDA-MB-435 melanoma -68.6% | SW-620 colon -20.9% | MCF7 breast -54.7% | HCT-116 colon -82.1% | HCC-2998 colon -81.6% | KM12 colon -66%

C=C(CNCCc1ccc(O)cc1)[C@@H]1CC[C@]2(CO)CC[C@]3(C)[C@H](CC[C@@H]4[C@@]5(C)CCC(NCCc6ccc(O)cc6)C(C)(C)[C@@H]5CC[C@]43C)[C@@H]12 (some centres not stated)
active: T-47D breast -69.1% | BT-549 breast -79.7% | MDA-MB-435 melanoma -89.9% | SW-620 colon -74.1% | MCF7 breast -74.3% | HCT-116 colon -92% | HCC-2998 colon -91.3% | KM12 colon -77.4%

COc1ccc(Cl)cc1Nc1nc(C(F)(F)F)ccc1C(=O)N/N=C/c1ccc(N(C)C)cc1
inactive: T-47D breast 82.7% | BT-549 breast 115% | MDA-MB-435 melanoma 121% | SW-620 colon 109% | MCF7 breast 218% | HCT-116 colon 80.3% | HCC-2998 colon 68.3% | KM12 colon 103%

O=C(NNC(=S)Nc1ccccc1)c1ccncc1
inactive: T-47D breast 109% | BT-549 breast 88.1% | MDA-MB-435 melanoma 112% | SW-620 colon 113% | MCF7 breast 94.2% | HCT-116 colon 104% | HCC-2998 colon 109% | KM12 colon 107%

O=C1/C(=C/c2ccc(-c3ccccc3C(F)(F)F)o2)SC(=S)N1CCc1ccc(O)cc1
active: MDA-MB-435 melanoma -14.4%
inactive: T-47D breast 34.8% | BT-549 breast 61.7% | SW-620 colon 32.1% | MCF7 breast 27.7% | HCT-116 colon 33.9% | HCC-2998 colon 81.1% | KM12 colon 28.2%

Cc1nn(-c2nc(-c3cc4ccccc4oc3=O)cs2)c(C)c1N=Nc1ccccc1
inactive: T-47D breast 95.3% | BT-549 breast 99.7% | MDA-MB-435 melanoma 101% | SW-620 colon 103% | MCF7 breast 89.3% | HCT-116 colon 105% | HCC-2998 colon 111% | KM12 colon 100%

OCCN1CCN(CC/C=C2\c3ccccc3Sc3ccc(Cl)cc32)CC1
-91.4% (active) and 12.7% (inactive): HCC-2998 colon
active: MDA-MB-435 melanoma -70.8% and -44.4% | SW-620 colon -75.2% and 0.592% | HCT-116 colon -59.8% and -45.1%
2.71% (active) and 36.2% (inactive): KM12 colon
17.3% (inactive) and 4.22% (active): MCF7 breast
inactive: T-47D breast 48.6% and 57.4% | BT-549 breast 67.5%

COc1ccc(-c2csc(NC(=O)CN3CCN(CCO)CC3)n2)cc1NS(=O)(=O)c1cccc2c(N(C)C)cccc12
inactive: T-47D breast 72% | BT-549 breast 82.1% | MDA-MB-435 melanoma 57.3% | SW-620 colon 84.1% | MCF7 breast 59.6% | HCT-116 colon 73.5% | HCC-2998 colon 73.2% | KM12 colon 77.2%

CCN(CC)CC#CCOC(=O)[C@]1(C)CCC[C@]2(C)c3ccc(C(C)C)cc3CC[C@@H]12
inactive: T-47D breast 78.6% | BT-549 breast 92.7% | MDA-MB-435 melanoma 91.6% | SW-620 colon 87.7% | MCF7 breast 82.6% | HCT-116 colon 58.3% | HCC-2998 colon 91.5% | KM12 colon 85.3%

COc1ccc(-c2cc(-c3cccc(Cl)c3)c(C#N)c(=O)[nH]2)c(OC)c1
inactive: T-47D breast 97.8% | BT-549 breast 85.9% | MDA-MB-435 melanoma 87.1% | SW-620 colon 96.3% | MCF7 breast 88.7% | HCT-116 colon 96.9% | HCC-2998 colon 106% | KM12 colon 102%

Nc1nc(N)c2c(n1)NC(c1cccc(Nc3ccnc4cc(C(F)(F)F)ccc34)c1)CC(c1ccc(F)cc1)=N2 (configuration not stated)
inactive: T-47D breast 68.3% | BT-549 breast 100% | SW-620 colon 26.4% | MCF7 breast 16.7% | HCT-116 colon 22.4% | HCC-2998 colon 54% | KM12 colon 30.2%
active: MDA-MB-435 melanoma -24.7%

Nc1ncnc2c1C(c1ccc([N+](=O)[O-])cc1)c1sc3c(F)cccc3c1O2 (configuration not stated)
inactive: T-47D breast 71.7% | BT-549 breast 111% | MDA-MB-435 melanoma 101% | SW-620 colon 98.3% | MCF7 breast 21.9% | HCT-116 colon 101% | HCC-2998 colon 115% | KM12 colon 92.8%

CC(=O)c1nn(-c2ccccc2)/c(=N/N=Cc2cn(-c3ccccc3)nc2-c2cc3ccccc3oc2=O)s1
inactive: T-47D breast 89.1% | BT-549 breast 105% | MDA-MB-435 melanoma 103% | SW-620 colon 104% | MCF7 breast 91.5% | HCT-116 colon 97.6% | HCC-2998 colon 108% | KM12 colon 106%

O=C1/C(=C/c2ccc(F)c(F)c2)CN(C(=O)C(Cl)Cl)C/C1=C\c1ccc(F)c(F)c1
active: T-47D breast -46.2% | BT-549 breast -98% | MDA-MB-435 melanoma -94.8% | SW-620 colon -67.6% | MCF7 breast -55.2% | HCT-116 colon -98.9% | HCC-2998 colon -83.4% | KM12 colon -89.2%

C/C(=C(\c1ccc(OCCN2CCOCC2)cc1)c1ccc(OC(=O)C2CCCCC2)cc1)c1ccc(Cl)cc1
inactive: T-47D breast 66.5% | BT-549 breast 91.3% | MDA-MB-435 melanoma 94.4% | SW-620 colon 96.6% | MCF7 breast 79.8% | HCT-116 colon 78.7% | HCC-2998 colon 94.2% | KM12 colon 98.8%

CCCCCCNC(=O)Oc1ccc(/C(=C(/CC)Cc2ccccc2)c2ccc(OCCCN(C)C)cc2)cc1
inactive: T-47D breast 54.4% | BT-549 breast 82.8% | MDA-MB-435 melanoma 87.8% | SW-620 colon 59.6% | MCF7 breast 22.9% | HCT-116 colon 39.8% | HCC-2998 colon 24.1% | KM12 colon 82.4%

COc1cc(NS(=O)(=O)C(C)C)cc(-c2cc(-c3ccc(N4CCNCC4)cc3)cnc2N)c1
inactive: T-47D breast 81.9% | BT-549 breast 78.4% | MDA-MB-435 melanoma 92.5% | SW-620 colon 82% | MCF7 breast 81.2% | HCT-116 colon 14.2% | HCC-2998 colon 80.5% | KM12 colon 48.3%

O=C1/C(=C/c2ccccc2[N+](=O)[O-])Cc2ccccc21
inactive: BT-549 breast 19.4% and 27.3% | MDA-MB-435 melanoma 28.4% and 36.3% | HCC-2998 colon 85% and 106% | KM12 colon 52% and 32.2%
1.93% (active) and 64% (inactive): T-47D breast
9.87% (active) and 13% (inactive): MCF7 breast
active: SW-620 colon -56.2% and -45.4% | HCT-116 colon -76.6% and -25.5%
